# Measurements taken from the supplement of paper PMC10981050.
# Several values for one entry are separate records, joined by “and”; a condition that tells them apart may be missing. Equal values may be shown once. Where a name gives a salt, the structure may show the parent alone.
# What was measured:
# Assay in all cases: cell viability relative to vehicle control; higher = less cytotoxic
# Conditions in all cases: 10 µM
# K562 = system: K562
# In short: (§1)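 Screening covered the Selleck bioactive, kinase and epigenetic probe libraries, less identity-inconsistent compounds, on CRISPR-edited mutant clones and isogenic wild-type clones of four leukaemia lines. Cells, at 2000 per well in 50 µL medium, received a single 10 µM acoustically dispensed dose. After 48 h the supernatant was removed and CellTiter-Glo luminescence was read. Viability was analysed in Genedata Screener as percent of the on-plate vehicle control.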
# MARIMO = system: MARIMO
# In short: as §1
# MOLM14 = system: MOLM14
# In short: as §1
# OCI-AML2 = system: OCI-AML2
# In short: as §1
Structure (SMILES),cell viability (K562; SRSF2 genotype: SRSF2 P95H/wt),cell viability (K562; SRSF2 genotype: SRSF2 wt/wt) [%],cell viability (MARIMO; SRSF2 genotype: SRSF2 P95H/wt) [%],cell viability (MARIMO; SRSF2 genotype: SRSF2 wt/wt) [%],cell viability (MOLM14; SRSF2 genotype: SRSF2 P95H/wt) [%],cell viability (MOLM14; SRSF2 genotype: SRSF2 wt/wt) [%],cell viability (OCI-AML2; SRSF2 genotype: P95H/wt) [%],cell viability (OCI-AML2; SRSF2 genotype: wt/wt) [%]
Nc1nc(F)nc2c1ncn2[C@@H]1O[C@H](CO)[C@@H](O)[C@@H]1O [Fludarabine (Fludara)],102% and 107%,100,64.5,77.6,65.7,82.8,4.58,5.52
C1N2CN3CN1CN(C2)C3 [Methenamine (Mandelamine)],104% and 102%,99.1,103,108,107,105,99,112
CCC(=O)NS(=O)(=O)c1ccc(-c2c(-c3ccccc3)noc2C)cc1 [Parecoxib],100% and 96.7%,97.5,101,108,101,101,88.3,99.7
OCCOCCN1CCN(Cc2cccc(Oc3ccccc3)c2)CC1,97.6% and 99.2%,94,90,99.3,94.5,99.8,84,93.8
CC(C)[C@H](O)C(=O)N[C@@H](C)C(=O)N[C@@H]1C(=O)N(C)CCc2ccccc21,106% and 107%,106,96,107,109,105,101,111
C/C=C(/C)C(=O)O[C@H]1Cc2cc3ccc(=O)oc3cc2OC1(C)C [Decursinol angelate],83.2% and 91.7%,81.8,75,82.4,83.1,89.4,71.1,77.8
Cc1ccccc1C(OCCN(C)C)c1ccccc1 (stereo not given) [Orphenadrine Hydrochloride],99.9% and 97.1%,101,86.2,92.2,100,103,101,98.8
O=S(=O)(c1cccc2cnccc12)N1CCCNCC1 [Fasudil HCl (HA-1077)],97.2% and 90.4%,94,81.6,92.8,75,94.4,70.3,75.3
COC(=O)C1=COC(OC2OC(CO)C(O)C(O)C2O)C2C(CO)=CC(O)C12 (stereo not given),105% and 104%,109,105,93.2,105,107,98.6,98.7
Nc1ncc(-c2ccnc(Nc3ccncc3)n2)c(CC2CC2)n1,69% and 73.7%,74.2,69.8,66.9,44.8,43.8,43.3,45.2
CNCCc1ccccn1 [Betahistine],102% and 100%,102,100,103,101,105,102,105
O=C(O)c1ccc2c(c1)nc(Nc1cccc(Cl)c1)c1ccncc12 [cx-4945 (Silmitasertib)],49.9% and 60.1%,63.7,49.7,47.3,26.9,34,5.84,22.2
CC(C(=O)O)c1cccc(Oc2ccccc2)c1 (stereo not given) [Fenoprofen calcium],90.9% and 83.7%,86.4,88.2,92.5,89.5,90.7,84.1,87.5
Cc1ccccc1CN1C(=O)C2=C(CCN(Cc3ccccc3)C2)N2CCN=C12,48.2% and 48%,44.5,46.4,43.9,36.8,44.5,29.3,32
S=C(N/N=C1/CCCc2cccnc21)N1CCN(c2ccccn2)CC1,16.2% and 6.78%,26.6,28,25.2,22.1,13.9,22.8,30.5
CC1=C[C@]2(O)O[C@@]3(CC2=C(C)C)[C@@H](C)CC[C@@H]13 [Curcumenol],106% and 103%,99.5,96.5,109,102,99,88.6,99
Nc1nc(F)nc2c1ncn2[C@@H]1O[C@H](COP(=O)(O)O)[C@@H](O)[C@@H]1O [Fludarabine Phosphate (Fludara)],105% and 112%,98.7,64.2,84.9,88.1,101,6.47,10.8
COc1cc(OC)c(C(=O)CCCN2CCCC2)c(OC)c1 [Buflomedil HCl],93.2% and 114%,108,100,102,112,106,113,101
C[C@H]1C[C@H]2[C@@H]3C[C@H](F)C4=CC(=O)C=C[C@]4(C)[C@@]3(F)[C@@H](O)C[C@]2(C)[C@@]1(O)C(=O)CO [Diflorasone],101% and 99.2%,105,109,113,92.1,98.9,92.7,120
C=C1[C@H](O)C[C@H]2[C@@H](/C=C(\C)C(=O)[C@@]3(O)C[C@H](C)[C@H](O)[C@@H]3[C@H]1O)C2(C)C,98.1% and 92%,99,93.7,100,99.8,98.1,93.9,101

Structure (SMILES),cell viability (K562; SRSF2 genotype: SRSF2 P95H/wt),cell viability (K562; SRSF2 genotype: SRSF2 wt/wt) [%],cell viability (MARIMO; SRSF2 genotype: SRSF2 P95H/wt) [%],cell viability (MARIMO; SRSF2 genotype: SRSF2 wt/wt) [%],cell viability (MOLM14; SRSF2 genotype: SRSF2 P95H/wt) [%],cell viability (MOLM14; SRSF2 genotype: SRSF2 wt/wt) [%],cell viability (OCI-AML2; SRSF2 genotype: P95H/wt) [%],cell viability (OCI-AML2; SRSF2 genotype: wt/wt) [%]
O=C1N=C(O)NC1(c1ccccc1)c1ccccc1 [Phenytoin sodium (Dilantin)],98% and 104%,96.8,104,103,97.7,102,103,94
CC(C)(C)c1cnc(CSc2cnc(NC(=O)C3CCNCC3)s2)o1,24.3% and 35.5%,27.3,9.12,4.42,3.75,0.63,4.54,18.1
C[C@H](C[C@H](O)[C@@H](O)C(C)(C)O)C1=C2C[C@H](O)[C@H]3[C@@]4(C)CCC(=O)C(C)(C)[C@@H]4CC[C@]3(C)[C@@]2(C)CC1 [Alisol A],85.4% and 85.1%,89.8,86.9,79.1,98.4,96.2,84.9,83.5
Cc1c(C(=O)Nc2ccc(N3CCC(N4CCOCC4)CC3)c(C#N)c2)cnn1-c1ccc(Cl)cc1,8.99% and 14.7%,47.6,6.27,12.2,11,1.97,8.8,11.4
COc1cc(Nc2ncc(F)c(Nc3ccc4c(n3)N(COP(=O)(O)O)C(=O)C(C)(C)O4)n2)cc(OC)c1OC [R788 (Fostamatinib)],65.8% and 65.1%,59.4,63.8,57,3.63,6.37,11.3,21.2
CCCCCCCCCCCCCCCC(=O)OCC [Ethyl palmitate],101%,97.9,103,106,106,101,98,107
Clc1ccc(C(Cn2ccnc2)OCc2ccc(Sc3ccccc3)cc2)c(Cl)c1 (stereo not given) [Fenticonazole nitrate],76.5% and 67.7%,63.8,62.4,78,70.6,73,63.3,69.1
CCCCc1nc(Cl)c(CO)n1Cc1ccc(-c2ccccc2-c2nnn[nH]2)cc1 [Losartan potassium],106% and 103%,104,103,114,104,104,102,106
Nc1ccc(O)c(C(=O)O)c1 [Mesalamine (Lialda)],94.9% and 87.4%,90.1,89.8,94.7,87.3,92.1,97.2,100
OCCOCCN1CCN(C(c2ccccc2)c2ccc(Cl)cc2)CC1 (stereo not given) [Hydroxyzine pamoate],88.7% and 98%,100,79.8,91.8,79.9,96.4,87.9,94.6
CCc1cnn2c(NCc3ccc[n+]([O-])c3)cc(N3CCCC[C@H]3CCO)nc12,8.67% and 18.9%,13.1,10.8,4.43,2.65,0.52,5.12,17.9
CC[C@@H]1[C@H]2CCCCN3[C@H]2[C@H](C[C@H]3[C@@H]2C[C@H](C)C(=O)O2)[C@@H]2[C@H]1OC(=O)[C@H]2C [Tuberostemonine],84.4% and 95%,88.8,83.6,89.3,64,97.8,107,100
O=S(=O)(O)CCSSCCS(=O)(=O)O [Dimesna],107% and 101%,95,99.3,103,96.3,99.6,106,105
CC1=CC(=O)[C@@H]2C[C@H]1C2(C)C [(-)-Verbenone],105% and 102%,96.3,92.5,98.8,90.8,95.7,87.2,96.3
COC(=O)c1ccc(O)cc1 [Methyl 4-hydroxybenzoate],93% and 82.6%,88.2,90.5,94.1,91.9,95.5,91.2,90.5
O=C1c2ccc(Nc3ccc(F)cc3F)cc2CCc2ccc(OC[C@H](O)CO)cc21 [Skepinone-L],84.7% and 79.7%,77.7,91.7,100,104,102,77.2,73.7
C/C=C/C=C/C(=O)O [Sorbic acid],92.4% and 92.8%,92.6,90.7,99.1,99.3,101,106,106
C=CC(=O)N1CC(N2CCN(C(=O)CNc3cc(C4(C)CC4)c(Cl)cc3O)CC2)C1,93.9% and 95.2%,97.3,88.9,102,86.1,104,112,108
OCCn1cc(-c2cnc3nnn(Cc4ccc5ncccc5c4)c3n2)cn1,96.9% and 99.3%,104,105,102,99.4,100,97.9,97.9
C[C@H](CCC(=O)NCCS(=O)(=O)O)[C@H]1CC[C@H]2[C@@H]3[C@H](O)C[C@@H]4C[C@H](O)CC[C@]4(C)[C@H]3C[C@H](O)[C@]12C [Taurocholic acid sodium salt hydrate],110% and 102%,107,107,108,103,111,106,107
